Some test systems named below: RPMI-8226 leukemia; OVCAR-8 ovarian; OVCAR-5 ovarian; OVCAR-4 ovarian; SK-OV-3 ovarian; IGROV1 ovarian; OVCAR-3 ovarian; HS 578T breast; NCI/ADR-RES ovarian; T-47D breast; BT-549 breast; MDA-MB-435 melanoma; SW-620 colon; MCF7 breast; HCT-116 colon; HCC-2998 colon; KM12 colon.
Holding throughout (test): NCI-60 one-dose screen, 48 h (100 = growth as untreated, 0 = no growth, -100 = all killed)
Conditions in all cases: 10 µM unless noted

Compounds without any hit were thinned out: in the full panel of roughly 83,000, 20% have a hit.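 Cell lines were cultured in 96-well plates, exposed to a single compound concentration, and assessed for percent growth 48 hours later.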 A number with no mark means an inactive call. Active and inactive are the calls of the source. The calls were made as follows: active = growth percent below 10; inactive = the rest.

Regarding `O=C1NCN(c2ccccc2)C12CCN(CCCC(c1ccc(F)cc1)c1ccc(F)cc1)CC2`, the growth in the assay on RPMI-8226 leukemia is 102%; in the assay with OVCAR-8 ovarian, 66.1%; in the assay on OVCAR-5 ovarian, 83.2%; with OVCAR-4 ovarian it was 48.5%; in the assay with SK-OV-3 ovarian it was 73.4%; in the assay on IGROV1 ovarian, 47.7%. The growth was 66.8% in the assay with OVCAR-3 ovarian; 69.3% in the assay with HS 578T breast; 69.9% in the assay on NCI/ADR-RES ovarian; 94.2% in the assay on T-47D breast; 61.6% with BT-549 breast; 47.7% in the assay with MDA-MB-435 melanoma. For the same compound, the growth in the assay with SW-620 colon was 77%; in the assay with MCF7 breast, 37.8%; in the assay on HCT-116 colon it was 30.1%; in the assay on HCC-2998 colon, 15.9%; in the assay on KM12 colon it was 76.3%.
With `O=C1/C(=N/O)CCc2ccccc21`, the growth in the assay with RPMI-8226 leukemia was 72.9%; in the assay on OVCAR-8 ovarian it was 95.6%; with OVCAR-5 ovarian it was 108%; in the assay on OVCAR-4 ovarian it was 85.7%; in the assay with SK-OV-3 ovarian it was 100%; in the assay with IGROV1 ovarian it was 69.5%. Besides, the growth is -6.51% (active) with OVCAR-3 ovarian; 95% in the assay on HS 578T breast; 102% with NCI/ADR-RES ovarian; 100% in the assay on T-47D breast; 102% in the assay on BT-549 breast; 95.6% with MDA-MB-435 melanoma. The growth in the assay with SW-620 colon was 95%; in the assay with MCF7 breast it was 96.3%; with HCT-116 colon it was 83.6%; in the assay with HCC-2998 colon, 103%; in the assay with KM12 colon it was 89.3%.
For the compound `O=C(CN1CCCCC1)Sc1nnc2sc3ccccc3n12`, the growth is 108% with RPMI-8226 leukemia; 98.8% in the assay on OVCAR-8 ovarian; 144% in the assay on OVCAR-5 ovarian; 105% in the assay with OVCAR-4 ovarian; 89.5% in the assay with SK-OV-3 ovarian; 121% in the assay on IGROV1 ovarian. For the same compound, the growth was 111% in the assay on OVCAR-3 ovarian; 110% in the assay with HS 578T breast; 100% in the assay on NCI/ADR-RES ovarian; 92.2% in the assay with T-47D breast; 104% in the assay on BT-549 breast; 111% in the assay with MDA-MB-435 melanoma. Also, the growth in the assay with SW-620 colon is 101%; in the assay with MCF7 breast it was 92.9%; in the assay on HCT-116 colon, 95.3%; in the assay on HCC-2998 colon it was 116%; with KM12 colon, 104%.
For the compound `ClC1C2CC(c3ccccc32)C1Cl` (stereo not drawn), the growth in the assay with RPMI-8226 leukemia was 97.6%; in the assay on OVCAR-8 ovarian, 113%; in the assay with OVCAR-5 ovarian, 102%; in the assay with OVCAR-4 ovarian, 112%; in the assay with SK-OV-3 ovarian, 115%; in the assay on IGROV1 ovarian, 118%. For the same compound, the growth in the assay on OVCAR-3 ovarian was 113%; with HS 578T breast, 113%; in the assay on NCI/ADR-RES ovarian it was 106%; in the assay on T-47D breast it was 103%; in the assay on BT-549 breast, 102%; in the assay with MDA-MB-435 melanoma, 120%. The growth was 110% in the assay on SW-620 colon; 103% with MCF7 breast; 105% with HCT-116 colon; 110% with HCC-2998 colon; 116% in the assay with KM12 colon.
On to `CN1CCN(CC(=O)Nc2nc3c(s2)Nc2cc(Cl)c(Cl)cc2NC3=O)CC1`, for which the growth with RPMI-8226 leukemia is 108%; in the assay on OVCAR-8 ovarian, 99.3%; in the assay with OVCAR-5 ovarian, 113%; with OVCAR-4 ovarian, 116%; with SK-OV-3 ovarian it was 99%; in the assay with IGROV1 ovarian it was 110%. In addition, the growth in the assay on OVCAR-3 ovarian is 115%; in the assay on HS 578T breast, 107%; in the assay with NCI/ADR-RES ovarian, 109%; in the assay with T-47D breast it was 98.1%; in the assay on BT-549 breast, 100%; in the assay on MDA-MB-435 melanoma, 107%. Further, the growth with SW-620 colon is 112%; with MCF7 breast it was 104%; with HCT-116 colon it was 100%; in the assay on HCC-2998 colon, 110%; in the assay on KM12 colon, 102%.
With `COc1ccc(-c2cncn2-c2ccc(-c3nc4cc(OC)c(OC)c(OC)c4s3)cc2)cc1N`, the growth was 62.2% in the assay on RPMI-8226 leukemia; 37.1% in the assay on OVCAR-8 ovarian; 96.4% with OVCAR-5 ovarian; 46.7% with OVCAR-4 ovarian; 103% in the assay on SK-OV-3 ovarian; 58.8% in the assay with IGROV1 ovarian. Also, the growth was 44.2% in the assay on OVCAR-3 ovarian; 74.7% in the assay on HS 578T breast; 52.4% in the assay with NCI/ADR-RES ovarian; 50.5% in the assay on T-47D breast; 31.5% in the assay with BT-549 breast; 47.6% in the assay with MDA-MB-435 melanoma. Further, the growth with SW-620 colon is 63.6%; with MCF7 breast it was 39.9%; in the assay with HCT-116 colon, 36.3%; with HCC-2998 colon, 80.5%; in the assay with KM12 colon, 51.8%.
With `O=C(Cn1ccnc1)NC(c1ccccc1)c1ccccc1`, the growth with RPMI-8226 leukemia is 108%; in the assay on OVCAR-8 ovarian, 102%; in the assay with OVCAR-5 ovarian it was 83.5%; in the assay on OVCAR-4 ovarian it was 105%; in the assay on SK-OV-3 ovarian, 114%; in the assay on IGROV1 ovarian, 106%. Also, the growth with OVCAR-3 ovarian is 116%; with HS 578T breast, 102%; with NCI/ADR-RES ovarian, 102%; in the assay with T-47D breast, 101%; with BT-549 breast, 105%; in the assay with MDA-MB-435 melanoma it was 99.4%. Further, the growth is 106% in the assay with SW-620 colon; 100% in the assay on MCF7 breast; 106% with HCT-116 colon; 97.6% in the assay with HCC-2998 colon; 103% in the assay on KM12 colon.
As for `O=[N+]([O-])c1ccc(Oc2cccc(C(F)(F)F)c2)c([N+](=O)[O-])c1`, the growth in the assay with RPMI-8226 leukemia was 79.3%; in the assay on OVCAR-8 ovarian, 12.7%; with OVCAR-5 ovarian it was 68.1%; with OVCAR-4 ovarian it was 98.2%; in the assay with SK-OV-3 ovarian it was 44.5%; with IGROV1 ovarian, 12.3%. Also, the growth was 44.9% in the assay on OVCAR-3 ovarian; 105% in the assay with HS 578T breast; 29.1% with NCI/ADR-RES ovarian; 48% in the assay on T-47D breast; 3.1% (active) with BT-549 breast; -16.6% (active) in the assay on MDA-MB-435 melanoma. The growth with SW-620 colon is 13.5%; with MCF7 breast, 112%; in the assay with HCT-116 colon it was 3.46% (active); in the assay on HCC-2998 colon, 92.5%; with KM12 colon it was 86.2%.
Regarding `COC(=O)CCC1=C(C)C(C)=N/C1=C\c1[nH]c(-c2ccc[nH]2)cc1OC`, the growth was -61.8% (active) in the assay with RPMI-8226 leukemia; 5.55% (active) with OVCAR-8 ovarian; 22.7% with OVCAR-5 ovarian; 11.8% in the assay on OVCAR-4 ovarian; 16.2% in the assay with SK-OV-3 ovarian; 18.4% with IGROV1 ovarian. The growth in the assay on OVCAR-3 ovarian is -34.5% (active); with HS 578T breast, -6.06% (active); in the assay with NCI/ADR-RES ovarian, 6.26% (active); in the assay with T-47D breast it was 7.35% (active); with BT-549 breast, 29.2%; in the assay with MDA-MB-435 melanoma, -5.95% (active). The growth with SW-620 colon is 7.46% (active); in the assay with MCF7 breast it was 4.8% (active); with HCT-116 colon, -59.8% (active); in the assay on HCC-2998 colon, 12.5%; in the assay with KM12 colon, 12.7%.

The values are drawn from PubChem BioAssay (NCI).
